# Counter-ions that a name gives are not always drawn. Values without a mark were called inactive.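 How the source made its calls: active = normalised median growth AUC below 0.1 of DMSO control; inactive = AUC 0.1 or higher.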
# Tested on: S. enterica typhimurium WT
# Assay: growth AUC normalised to DMSO control (median) (fraction of control); higher = less growth inhibition, active = hit call of the paper
# Details: 20 µM
# How it was run: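 Anaerobic growth was tracked hourly at OD578 for 24 h in 96-well plates of mGAM seeded at OD578 0.01 with each approved-drug library compound at 20 μM and 1% DMSO. Strains had first been passaged twice overnight without oxygen. Three biological replicates were run. The reported median is the area under the curve, calculated by the trapezoidal rule on curves truncated at entry into stationary phase and normalised to vehicle wells on the same plate.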
# 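Further: active when median AUC fell below 0.1.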
row,Structure (SMILES),growth AUC normalised to DMSO control
1,O=C1c2cccc3c2[C@H](CCC3)CN1[C@@H]1CN2CCC1CC2 [Palonosetron hydrochloride],1
2,N[C@@H](CSCCCO)C(=O)O [Fudosteine],0.996
3,NC[C@H]1O[C@H](O[C@H]2[C@H](O)[C@@H](O[C@H]3O[C@H](CO)[C@@H](O)[C@H](N)[C@H]3O)[C@H](N)C[C@@H]2N)[C@H](N)[C@@H](O)[C@@H]1O [Kanamycin B],0.947
4,CC1=C(C)C(=O)C(C(CCCCCC(=O)O)c2ccccc2)=C(C)C1=O (stereo not given) [Seratrodast],1.01
5,Cc1cccc(C)c1OCC(=O)N[C@@H](Cc1ccccc1)[C@@H](O)C[C@H](Cc1ccccc1)NC(=O)[C@H](C(C)C)N1CCCNC1=O [Lopinavir],1.01
6,CC(C)=CCOc1ccc(/C=C/C(=O)c2ccc(OCC=C(C)C)cc2OCC(=O)O)cc1 [Sofalcone],1
7,CCCCS(=O)(=O)N[C@@H](Cc1ccc(OCCCCC2CCNCC2)cc1)C(=O)O [Tirofiban hydrochloride],0.989
8,Brc1c(NC2=NCCN2)ccc2nccnc12 [Brimonidine L-tartrate],0.999
9,CC(=O)Nc1c(I)c(NC(C)=O)c(I)c(C(=O)O)c1I [Diatrizoic acid dihydrate],0.998
10,CCOC(=O)OC(C)OC1=C(C(=O)Nc2ccccn2)N(C)S(=O)(=O)c2ccccc21 (stereo not given) [Ampiroxicam],1
11,N[C@@H](CCC(=O)N[C@@H](CS)C(=O)NCC(=O)O)C(=O)O [Glutathione],1
12,CC(C)CN(C[C@@H](O)[C@H](Cc1ccccc1)NC(=O)O[C@H]1CCOC1)S(=O)(=O)c1ccc(N)cc1 [Amprenavir],0.995
13,COc1ccc2c(c1)c(CC(=O)OC/C=C(\C)CC/C=C(\C)CCC=C(C)C)c(C)n2C(=O)c1ccc(Cl)cc1 [Indometacin farnesil],0.996
14,C=C1[C@H](CO)[C@@H](O)C[C@@H]1n1cnc2c(=O)[nH]c(N)nc21 [Entecavir],0.999
15,CCCN1CCCC[C@H]1C(=O)Nc1c(C)cccc1C [Ropivacaine hydrochloride],0.997
16,CCNC(=O)CCC/C=C\C[C@@H]1[C@@H](/C=C/[C@@H](O)CCc2ccccc2)[C@H](O)C[C@@H]1O [Bimatoprost],1.01
17,C[C@@H](CN1CC(=O)NC(=O)C1)N1CC(=O)NC(=O)C1 [Dexrazoxane hydrochloride],1.01
18,CN(C/C=C/C#CC(C)(C)C)Cc1cccc2ccccc12 [Terbinafine],1.01
19,C[C@H]1[C@@H](O)O[C@@H]2O[C@@]3(C)CC[C@H]4[C@H](C)CC[C@@H]1[C@@]24OO3 [Artenimol],1
20,O=c1[nH]cnc2c1ncn2[C@@H]1O[C@H](CO)[C@@H](O)[C@H]1O [Inosine],0.991

row,Structure (SMILES),growth AUC normalised to DMSO control
1,CC1(C)S[C@@H]2[C@H](NC(=O)[C@H](N)c3ccccc3)C(=O)N2[C@H]1C(=O)OC1OC(=O)c2ccccc21 (stereo not given in full) [Talampicillin hydrochloride],0.00491 (active)
2,CC(C(=O)O)c1ccc(N2CC=CC2)c(Cl)c1 (stereo not given) [Pirprofen],1
3,Cn1cc([S+](C)[O-])c(=O)c2ccc(F)cc21 (stereo not given) [Flosequinan],0.992
4,CCN(CC)CCOCCOC(=O)C(CC)(CC)c1ccccc1 [Oxeladin citrate],0.995
5,Cc1ccc2c([nH]c(=O)c3c(=O)cc(C(=O)OCCC(C)C)oc32)c1C [Repirinast],1.01
6,Nc1c2ccccc2nc2ccccc12 [Aminacrine],0.902
7,O=C(O)C1CSCN1 (stereo not given) [Timonacic],0.998
8,Nc1ccc(S(=O)(=O)Nc2ccc(Cl)nn2)cc1 [Sulfachloropyridazine],0.965
9,N#Cc1ccc(Oc2ccc3c(c2)COB3O)cc1 [Crisaborole],1.01
10,N=c1ccn2c(n1)O[C@H]1[C@H](O)[C@@H](CO)O[C@H]12 [Ancitabine hydrochloride],1.01
11,Oc1cc(O)c2c(c1)O[C@H](c1ccc(O)c(O)c1)[C@@H](O)C2 [Cianidanol],1.01
12,COc1cccc(CCc2ccccc2OCC(CN(C)C)OC(=O)CCC(=O)O)c1 (stereo not given) [Sarpogrelate hydrochloride],1
13,CC(=O)N[C@H]1[C@H]([C@H](O)[C@H](O)CO)OC(C(=O)O)=C[C@@H]1NC(=N)N [Zanamivir],1
14,CN1CCN(C2Cc3ccccc3Sc3ccc(Cl)cc32)CC1 (stereo not given) [Octoclothepin maleate salt],0.981
15,Cc1ccc2c(Cl)cc(Cl)c(O)c2n1 [Chlorquinaldol],0.982
16,NS(=O)(=O)c1cc2c(cc1Cl)NC(Cc1ccccc1)NS2(=O)=O (stereo not given) [Benzylhydrochlorothiazide],1
17,N[C@@H](C(=O)N[C@@H]1C(=O)N2C(C(=O)O)=C(Cl)CC[C@H]12)c1ccccc1 [Loracarbef],0.018 (active)
18,CC(=O)OC[C@H]1O[C@@H](n2ncc(=O)[nH]c2=O)[C@H](OC(C)=O)[C@@H]1OC(C)=O [Azaribine],1
19,NCCc1c[nH]cn1 [Histamine dihydrochloride],1
20,OC(CNCC(O)C1CCc2cc(F)ccc2O1)C1CCc2cc(F)ccc2O1 (stereo not given) [Nebivolol hydrochloride],0.998

# Source: the supplement of paper PMC12350171
